# Measurements taken from PubChem BioAssay (NCATS).
# “And” between values parts separate entries of the source, which are not always exact repeats. Identical values can stand only once. Records with an inconclusive call do not appear. Where a call stands in place of a potency, no number is given. Unmarked numbers belong to inactive results. The source made the active and inactive calls. The call rests on the fitted dose curve; in most records, active means well fitted cell-killing curve with a large enough effect; inconclusive means small, poorly fitted or top-dose-only effect; inactive means flat fitted curve, though single readings scatter. Square brackets hold non-standard residues; d marks the D form. Peptide text beside a SMILES is read from it. * marks the point of attachment. Nva = CCC[C@H](N)C(=O)O; Cbz = O=C(OCc1ccccc1)*
# Experiment: Cellular viability qHTS for adrenocortical cancer (ACC) cell line NCI-H295R (AID 1963990); further: nearly all actives have a fitted effect of over 60% in size
# Conditions: CellTiter-Glo ATP luminescence, 48 h; series mostly up to 46.1 µM
# Source text: PI: Naris Nilubol, MD Surgical Oncology Program, National Cancer Institute (NCI) National Institute of Health (NIH), Bethesda, Maryland Adrenocortical cancer (ACC) is a rare malignancy with poor survival outcomes and few treatment options. Currently, mitotane is the only FDA-approved therapy for ACC. Although adjuvant radiation therapy is rarely utilized, it has the potential to improve survival in select cases. Through a quantitative high-throughput drug screen (qHTS), we identified auranofin (AF), a thioredoxin reductase (TXNRD) inhibitor, as a promising candidate drug. This study aims to evaluate whether AF can enhance the efficacy of radiation therapy in the treatment of ACC. Two human ACC cell lines, SW-13 and NCI-H295R, were screened using the National Center for Advancing Translational Sciences (NCATS) Pharmaceutical Collection (NPC) and the Mechanism Interrogation PlatE (MIPE) library (~4,991 compounds). CellTiter-Glo (Cat # G7570, Promega, Madison, WI) was utilized to measure cell viability. Described herein are the results of the corresponding viability assay.
# PROTOCOL TABLE (as described by Inglese J, Shamu CE and Guy RK. 2007) SEQUENCE No. (e.g., 1, 2, 3, etc.); […] (e.g., Cells, Incubation, Reagent, etc.); VALUE; DESCRIPTION. 1; Cells; 5 uL; white, solid-bottom, 1536-well tissue-culture treated plates. 2; Time; overnight culture at 37C with 5% CO2. 3; Compounds and control; 23 nL; Kalypsis pin tool (Wako USA) equipped with a 1536-well pin head to transfer to the assay plates. 4; Time; 48 hours; 37C with 5% CO2. 5; Reagent; 4 uL; CellTiter-Glo luminescent substrate mix. 6; Time; 20 min at room temperature. 7; Detection; Luminescence; ViewLux plate reader NOTES (numbers refer to Sequence numbers above) 1. NCI-H295R cells were harvested from a T175 flask and resuspended in ITS-supplemented DMEM serum-free medium at a concentration of 300 000 cells/mL. Then 5 uL of resuspended cells were dispensed into each well of white, solid-bottom, 1536-well tissue-culture-treated plates using a multidrop combi dispenser. The plates were covered with stainless steel gasket lids. 2-3. The plates were cultured overnight at 37C with 5% CO2. Twenty-three nL of compounds (eight selected concentrations from the NPC / MIPE) or positive control (10 mM stock of bortezomib) in DMSO was transferred to each well of the assay plate using a pin tool (Kalypsys, San Diego, CA, USA). The final concentration of the compounds in the 5 uL assay volume ranged from 0.5 nM to 46 uM. 4-6. After 48 hours of incubation at 37C and 5% CO2, 4 uL of CellTilter-Glo luminescent substrate mix (Promega, Madison, WI, USA) was added to each well. Then the plates were incubated for 20 minutes at room temperature. 7. After incubation, luminescence was measured using a ViewLux plate reader (PerkinElmer, Waltham, MA, USA) with a clear filter was used to measure the number of metabolically competent cells. To determine compound activity in the qHTS assay, the titration-response data for each sample was plotted and modeled by a four-parameter logistic fit yielding IC50 and efficacy (maximal response) values. Raw plate reads for each titration point were normalized relative to positive control ([…], 100% inhibition) and DMSO-only wells (basal, 0%). REFERENCES: Inglese J, Shamu CE and Guy RK, Reporting data from high throughput screening of small molecule libraries, Nature Chemical Biology, 2007, 3(8): 438-441. doi.org/10.1038/nchembio0807-438.
Structure (SMILES),Potency,"activity change, negative = viability loss"
c1ccc2c(CC3=NCCN3)cccc2c1,inactive,
FC(F)(F)C(Cl)Br (stereo not given),inactive,
c1ccc2sc(SN3CCOCC3)nc2c1,inactive,
CC1CCC(n2c3cnccc3c3cnc(Nc4ccc5c(n4)CCN(C(=O)CO)C5)nc32)CC1 (stereo not given),,3.35% [at 9.17 µM]
CC(Cc1ccccc1)(NC(=O)CN)c1ccccc1 (stereo not given),inactive,
CCOc1ccc(Cc2cc([C@@H]3O[C@H](CO)[C@@H](O)[C@H](O)[C@H]3O)ccc2Cl)cc1,inactive,
Cc1cc2cc(Oc3ccnc(Nc4cccc(CS(=O)(=O)NCCN(C)C)c4)n3)ccc2[nH]1,25.1 µM (active),
O=C(O)CCC(=O)c1ccc(-c2ccccc2)cc1,inactive,
c1ccc(-c2ccc(CNc3nc(-c4ccccn4)nnc3-c3ccccc3)cc2)cc1,17.8 µM (active),
Oc1ccc(C(O)CNCCCCCCNCC(O)c2ccc(O)c(O)c2)cc1O (stereo not given),inactive,
CN1CCN(CCCN2c3ccccc3Sc3ccc(C(F)(F)F)cc32)CC1,23.1 µM (active),
CS(=O)(=O)N1CCC(NC(=O)c2[nH]ncc2NC(=O)c2c(Cl)cccc2Cl)CC1,11.2 µM (active),
Cn1cnc(-c2cc3nccc(Oc4ccc(NC(=S)NC(=O)Cc5ccccc5)cc4F)c3s2)c1,14.1 µM (active),
CCC[C@@H](C=O)NC(=O)[C@H](CC(C)C)NC(=O)[C@H](CC(C)C)NC(=O)OCc1ccccc1 (Cbz-Leu-Leu-[Nva]-aldehyde),1.58 µM (active),
Cc1ccnc(NS(=O)(=O)c2ccc(NC(=O)Nc3ccc(S(=O)(=O)Nc4nccc(C)n4)cc3)cc2)n1,inactive,
CN(C)S(=O)(=O)c1ccc2c(c1)C(=Cc1cc3c([nH]1)CCCC3)C(=O)N2,inactive,
COc1cc(/C=C/C(=O)O[C@H]2CC[C@]34C[C@]35CC[C@]3(C)[C@@H]([C@H](C)CCC=C(C)C)CC[C@@]3(C)[C@@H]5CC[C@H]4C2(C)C)ccc1O,18.4 µM (active),
CC(C)(C)C(=O)Oc1ccc(S(=O)(=O)Nc2ccccc2C(=O)NCC(=O)O)cc1,inactive,
CCN(CC)CC(=O)OCC(=O)[C@@]1(O)CC[C@H]2[C@@H]3CCC4=CC(=O)CC[C@]4(C)[C@H]3[C@@H](O)C[C@@]21C,inactive,
COC(=O)/C=C/C(=O)N(O)CCCCNCc1ccc(COC(=O)Nc2cccc3ccccc23)cc1,inactive,

Structure (SMILES),Potency,"activity change, negative = viability loss"
C[C@H]1NCc2cc(-c3ccc4c(=O)c(C(=O)O)cn(C5CC5)c4c3OC(F)F)ccc21,inactive,
COc1ccccc1N1CCN(CCCCNC(=O)c2ccc(-c3ccc(C(C)=O)cc3)cc2)CC1,inactive,
Cc1cc(C(C)Nc2ccccc2)c2nc(N3CCOCC3)cc(=O)n2c1 (stereo not given),inactive,
Cc1cc(NC(=O)Nc2ccc(N(C)C)cc2)c2cc(F)cc(F)c2n1,inactive,
CC/C(=C(\c1ccccc1)c1ccc(OCCN(C)C)cc1)c1ccccc1,11.2 µM (active) and 16.4 µM (active),
O[C@@H](CNC[C@H](O)[C@H]1CCc2cc(F)ccc2O1)[C@@H]1CCc2cc(F)ccc2O1,18.4 µM (active),
O=C(O)c1cc(O)c(O)c(O)c1,inactive,
COc1ccc(-c2cc(C(F)F)nn2-c2ccc(S(N)(=O)=O)cc2)cc1F,inactive,
Cc1cc(C)c(/C=C2\C(=O)Nc3ccccc32)[nH]1,inactive,
CCN(CC)CCCC(C)Nc1nc(C)cc(Nc2ccc3nc(C)cc(N)c3c2)n1 (stereo not given),inactive,
CC(C)C(=O)Nc1ccc([N+](=O)[O-])c(C(F)(F)F)c1,inactive,
Nc1ncnc2c1c(-c1cnc3[nH]ccc3c1)nn2C1CCCC1,2.82 µM (active),
Cc1ccc(C(=O)Nc2cccc(C(F)(F)F)c2)cc1Nc1nc(-c2cccnc2)nc2c1cnn2C,3.16 µM (active),
CC(C)n1cc(-c2ccc3c(c2)N(C)CC3)c2c(NS(=O)(=O)c3ccn(C)n3)ccnc21,inactive,
C[C@@H](O)[C@H](N)C(=O)O,inactive,
CNC(=O)Nc1ccc(-c2nc(N3CC4CCC(C3)O4)c3cnn(C4CCC5(CC4)OCCO5)c3n2)cc1,0.282 µM (active),
FC(F)(F)c1ccc(CNc2ccc(Cc3c[nH]c4ncc(Cl)cc34)cn2)cn1,inactive,
CC[C@@](C)(Nc1ccnc(-c2c[nH]c3ncccc23)n1)C(=O)NCC(F)(F)F,inactive,
CCOC(=O)C1=C(O)C(=O)N(Cc2ccccc2)C1,inactive,
CCCCN1C[C@H](O)[C@@H](O)[C@H](O)[C@H]1CO,inactive,
